Test results as given in PubChem BioAssay (NCI).
Where “and” joins values, the source holds several entries; their conditions need not be identical. Equal entries are not always repeated. About 83,000 compounds went through this panel and 20% of them were active in at least one assay; those are over-represented in the sample as a whole.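 Results are percent growth after 48 hours of single-concentration exposure. 100 means growth as in untreated cells, lower positive values show inhibition; negative values down to -100 show cell death.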 Calls of active or inactive are those of the source. Rule for the calls: active = growth percent below 10; inactive = the rest.

How the values were obtained:
Assay in all cases: NCI-60 one-dose screen, 48 h (100 = growth as untreated, 0 = no growth, -100 = all killed)
Conditions in all cases: 10 µM unless noted
NCI-H23 lung = system: NCI-H23 lung
NCI-H226 lung = system: NCI-H226 lung
NCI-H322M lung = system: NCI-H322M lung
HOP-62 NSCLC = system: HOP-62 NSCLC
HOP-92 NSCLC = system: HOP-92 NSCLC
NCI-H522 lung = system: NCI-H522 lung
A549/ATCC NSCLC = system: A549/ATCC NSCLC
786-0 renal = system: 786-0 renal
COLO 205 colon = system: COLO 205 colon
NCI-H460 lung = system: NCI-H460 lung

Measured: growth

CC1(C)[C@@H](OC(=O)CCC(=O)O)CC[C@]2(C)[C@H]3C(=O)C=C4[C@@H]5C[C@@](C)(C(=O)O)CC[C@]5(C)CC[C@@]4(C)[C@]3(C)CC[C@@H]12
107% (inactive) and -54.4% (active): NCI-H322M lung
86.5% (inactive) and -40.5% (active): NCI-H522 lung
107% (inactive) and -28.4% (active): A549/ATCC NSCLC
104% (inactive) and -75.4% (active): NCI-H226 lung
113% (inactive) and -3.87% (active): COLO 205 colon
103% (inactive) and -54.9% (active): HOP-62 NSCLC
121% (inactive) and -74.4% (active): HOP-92 NSCLC
98.4% (inactive) and -66.9% (active): 786-0 renal
105% (inactive) and -34.8% (active): NCI-H23 lung

Cc1c(Cl)cccc1NCN1C(=O)c2ccccc2C1=O
inactive: NCI-H23 lung 102% | NCI-H226 lung 98.7% | NCI-H322M lung 99.8% | HOP-62 NSCLC 101% | NCI-H460 lung 108% | NCI-H522 lung 81.1% | A549/ATCC NSCLC 99.1% | 786-0 renal 103% | COLO 205 colon 105%

Nc1ncnc2c1ncn2C1CC(O)C(CO)O1 (stereo not drawn)
inactive: NCI-H23 lung 106% and 112% | NCI-H226 lung 101% and 105% | NCI-H322M lung 155% and 112% | HOP-62 NSCLC 109% and 105% | NCI-H460 lung 102% and 124% | NCI-H522 lung 142% and 100% | A549/ATCC NSCLC 101% | 786-0 renal 101% and 105% | COLO 205 colon 116% and 107%

CNC(=O)c1cccc(-c2ccc3c(N4CCOC[C@@H]4C)nc(N4CCOC[C@@H]4C)nc3n2)c1
10.4% (inactive) and -11.1% (active): NCI-H522 lung
inactive: NCI-H23 lung 18.3% and 10.2%
active: NCI-H226 lung -11.5% and -2.84% | NCI-H322M lung 6.83% and -14.6% | HOP-62 NSCLC -3.27% and -14.6% | HOP-92 NSCLC -25.3% and -21.5% | 786-0 renal 0.967% and -5.74% | COLO 205 colon 4.53% and -11.4%
11.4% (inactive) and 9.46% (active): NCI-H460 lung

COc1ccccc1NC(=O)OCC#CCOC(=O)Nc1ccccc1OC
inactive: NCI-H23 lung 101% and 95.5% | NCI-H226 lung 97.8% and 90.5% | NCI-H322M lung 112% and 98.4% | HOP-62 NSCLC 102% and 91.8% | HOP-92 NSCLC 83.1% | NCI-H522 lung 80.2% and 76.8% | A549/ATCC NSCLC 101% and 87% | 786-0 renal 108% and 88.2% | COLO 205 colon 107% and 120%

CN(C)c1ccc(C(=C2C=CC(=[N+](C)C)C=C2)c2ccccc2Cl)cc1
active: NCI-H23 lung -52.2% and -82.2% | NCI-H226 lung -41.3% and -56.5% | HOP-62 NSCLC -43.7% and -94.3% | NCI-H460 lung -60.8% and -49.7% | HOP-92 NSCLC -78.2% and -72% | NCI-H522 lung -57.4% and -56.5% | 786-0 renal -88.2% and -100% | COLO 205 colon -89.1% and -90%
-7.26% (active) and 10.3% (inactive): NCI-H322M lung

Clc1nc(Oc2ccccc2)nc(-c2cn(-c3ccccc3)c3ccccc23)n1
active: HOP-92 NSCLC -40.8%
inactive: NCI-H23 lung 14.5% | NCI-H226 lung 80.2% | NCI-H322M lung 93.5% | HOP-62 NSCLC 101% | NCI-H460 lung 97.2% | NCI-H522 lung 111% | 786-0 renal 101% | COLO 205 colon 98.1%

Nc1ccc2[nH]c(-c3ccccc3)cc(=O)c2c1
inactive: NCI-H23 lung 98.3% | NCI-H226 lung 101% | NCI-H322M lung 97.5% | HOP-62 NSCLC 96.8% | NCI-H460 lung 97.4% | NCI-H522 lung 71.3% | A549/ATCC NSCLC 102% | 786-0 renal 96.6%

N#C/C(=C/c1c(O)ccc2ccccc12)C(N)=O
inactive: NCI-H23 lung 87.1% | NCI-H226 lung 89% | NCI-H322M lung 107% | HOP-62 NSCLC 81.1% | NCI-H460 lung 103% | NCI-H522 lung 76.4% | A549/ATCC NSCLC 107% | 786-0 renal 83.6% | COLO 205 colon 105%

COc1cc2c(Nc3ccc(Cl)c(Cl)c3F)ncnc2cc1OCC1C[C@@H]2CN(C)C[C@@H]2C1 (stereo partly drawn)
-65.1% (active) and 46% (inactive): NCI-H226 lung
-79.4% (active) and 21.6% (inactive): NCI-H460 lung
active: NCI-H522 lung -80.7% and -36.8% | 786-0 renal -91.9% and -22.5% | COLO 205 colon -84.6% and -25.1%
-82.2% (active) and 40% (inactive): NCI-H23 lung
-96.4% (active) and 21.5% (inactive): NCI-H322M lung
-87.2% (active) and 16.6% (inactive): HOP-62 NSCLC
-84.5% (active) and 16.3% (inactive): HOP-92 NSCLC

c1ccc(NCc2ccc3c(c2)OCO3)cc1
inactive: NCI-H23 lung 100% and 105% | NCI-H226 lung 103% and 97.9% | NCI-H322M lung 114% and 99.2% | HOP-62 NSCLC 93.7% and 101% | NCI-H460 lung 105% and 99.4% | NCI-H522 lung 91.1% and 95.6% | A549/ATCC NSCLC 103% and 95.3% | 786-0 renal 102% and 96.8% | COLO 205 colon 113% and 102%

Nc1ccc2ccc(N)cc2c1
inactive: NCI-H23 lung 69.7% | NCI-H226 lung 95.7% | NCI-H322M lung 69.1% | HOP-62 NSCLC 86% | NCI-H460 lung 91.7% | HOP-92 NSCLC 101% | A549/ATCC NSCLC 82.5% | 786-0 renal 94.3% | COLO 205 colon 89.6%

COC(=O)c1nc(N)nc(C(=O)OC)c1C(=O)c1ccc(OC)cc1
inactive: NCI-H23 lung 98.5% and 58% | NCI-H226 lung 101% and 74.8% | NCI-H322M lung 105% and 88.1% | HOP-62 NSCLC 115% and 62.3% | NCI-H460 lung 121% and 55% | HOP-92 NSCLC 106% and 63.4% | NCI-H522 lung 100% and 55.7% | 786-0 renal 124% and 72.4% | COLO 205 colon 109% and 75.8%

CC(=O)Nc1ccc(O)cc1
inactive: NCI-H23 lung 99.3% and 112% and 102% | NCI-H226 lung 92.9% and 106% and 112% | NCI-H322M lung 108% and 111% and 102% | HOP-62 NSCLC 111% and 106% and 104% | HOP-92 NSCLC 80.3% and 120% | NCI-H522 lung 94.3% and 47% | A549/ATCC NSCLC 96.9% and 122% and 108% | 786-0 renal 99.5% and 106% and 103% | COLO 205 colon 105% and 116% and 101%

Oc1c(CN2CCCCC2)ccc2cccnc12
inactive: NCI-H23 lung 79% and 80.2% | NCI-H226 lung 63.8% and 33.7% | NCI-H322M lung 36.5% and 32.4% | HOP-62 NSCLC 52.1% and 41.1% | NCI-H460 lung 21.1% and 10.5% | A549/ATCC NSCLC 43.6% and 36% | 786-0 renal 11% and 42.4% | COLO 205 colon 66.7% and 80.4%
-3.86% (active) and 16.2% (inactive): NCI-H522 lung

O=C(O)C1C2C=CC(C2)C1C(=O)O (stereo not drawn)
inactive: NCI-H23 lung 104% and 30.6% and 111% | NCI-H226 lung 105% and 38.6% and 91.2% | NCI-H322M lung 99.3% and 38.9% and 104% | HOP-62 NSCLC 114% and 30.1% and 92.8% | NCI-H460 lung 104% and 13.9% and 105% | HOP-92 NSCLC 98.6% and 98.2% | NCI-H522 lung 87.1% and 102% | 786-0 renal 105% and 28.3% and 104% | COLO 205 colon 115% and 46.9% and 118%

NC(=O)c1ccccc1OCC(O)CO (stereo not drawn)
inactive: NCI-H23 lung 110% | NCI-H226 lung 95.8% | NCI-H322M lung 110% | HOP-62 NSCLC 101% | NCI-H460 lung 103% | HOP-92 NSCLC 117% | NCI-H522 lung 98.4% | 786-0 renal 103% | COLO 205 colon 114%

CC(O)Cn1cnc2c1c(=O)n(C)c(=O)n2C (stereo not drawn)
inactive: NCI-H23 lung 96.7% | NCI-H226 lung 102% | NCI-H322M lung 96.6% | HOP-62 NSCLC 102% | NCI-H460 lung 118% | 786-0 renal 102%
